About 83,000 compounds went through this panel and 20% of them were active in at least one assay; those are over-represented in the sample as a whole.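 The endpoint reported here, percent growth, reads 100 for growth as untreated, 0 for no net growth and -100 for all cells dead.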 Unmarked numbers belong to inactive results. Calls of active or inactive are those of the source. Rule for the calls: active = growth percent below 10; inactive = the rest.
What follows are molecules tested on LOX IMVI melanoma (assay: NCI-60 one-dose screen, 48 h (100 = growth as untreated, 0 = no growth, -100 = all killed)). Details: 10 µM unless noted.

SMILES | growth
COc1ccc(C(O)c2cc3c(N)c(C(=O)Nc4cccc(Br)c4)sc3nc2C)cc1 (centres undefined) | 15.5%
CC/C(=C(/c1ccc(Cl)cc1)c1ccc(OCCN2CCCCC2)cc1)c1ccc(OC)cc1 | 53.4%
CCOC(=O)c1c2c(n3cccc(F)c13)C(=O)c1ncccc1C2=O | -20.9% (active)
CC(=O)O[C@@H]1C[C@]2(C(C)C)O[C@@]1(C)[C@@H]1CCC(C)=C1[C@@H]2OC(=O)/C=C/c1ccccc1 | 83.3%
O=C(O)c1ccc(-n2cc(/C=N/Nc3ccccc3)c(-c3ccc(F)cc3F)n2)cc1 | 18.5%
O=C(NCc1ccc(Cl)cc1Cl)C1CCC(=O)N1c1cccs1 (centres undefined) | 89.1%
CCSc1oc(-c2ccccc2)nc1[P+](c1ccccc1)(c1ccccc1)c1ccccc1 | -84.9% (active)
O=C1C(=O)N(Cc2ccc(-c3ccccc3)cc2)c2ccc(OC(F)(F)F)cc21 | 20.1%
Cc1nc2sc(C(=O)Nc3ccc(Br)cc3)c(N)c2cc1C(O)c1ccccc1 (centres undefined) | 61.3%
O=C(Cn1cc(CSc2nc3ccccc3o2)nn1)Nc1ccc(F)cc1F | 108%
COC(=O)c1nc(-c2ccc(C)cc2)oc1S(=O)(=O)c1cccc(OC)c1 | 57.1%
COc1ccc(C/C(C)=C(/c2ccc(OCCN(C)C)cc2)c2ccc(OC(=O)NCc3ccccc3)cc2)cc1 | -12% (active)
COc1ccc(/C=C(\C#N)n2nnc3cc(F)c(F)cc32)cc1 | 47.1%
COC(=O)c1c2c(c(C)[n+]([O-])c1C)C(=O)C(NCc1cccc(OC)c1)=CC2=O | 22%

— PubChem BioAssay (NCI)
